# Assay outcomes as filed in PubChem.
# ELG1 genotox – induces genotoxicity in HEK293T cells with luciferase-tagged ELG1; HEK293T ELG1-luciferase reporter, luminescence, 16 h; Potency, µM (highest dose often 46 µM), inactives show at the highest dose activity change, positive = activation, hits mostly activators; 1.3% of 330,000 active; note: % of control where 0% means no effect; nearly all actives have a fitted effect of over 60% in size
#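 ELG1-luciferase HEK293T cells, 2,000/well; compound pinned in; 16 hr, 37 °C, 5% CO2; ONE-Glo, 30 min RT; luminescence on CCD imager.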
# SMN2 splice up – SMN2 splice variant enhancement; Potency, µM (doses to about 46.1 µM), without a hit: at the top dose activity change, positive = activation, most hits filed as activators; 2.8% of 210,000 active; HEK293 SMN2-luciferase splicing reporter, luminescence, 30-36 h; AID 1458; note: % of control where 0% means no effect; nearly all actives have a fitted effect of over 55% in size
#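 HEK293 cells carry an SMN2 […]–luciferase reporter in which exon 7 inclusion puts luciferase in frame. Cells were plated 10-12 h before compound addition, then incubated 30-36 h at 37C. ONE-Glo luminescence was read; sodium butyrate at 4.5 mM final served as control.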
# FLuc counter – inhibits or activates purified firefly luciferase, miR-21 counter-screen; purified FLuc, Km substrates, luminescence inhibition; Potency, µM (highest dose often 57.5 µM), inactives show top-dose activity change, negative = inhibition, usual class: inhibitors; 6.9% of 360,000 active; P08659;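 note: plate controls were vehicle for no effect and reference inhibitor for full effect; nearly all actives have a fitted effect of over 55% in size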
# Target sequence (P08659 whole entry, looked up): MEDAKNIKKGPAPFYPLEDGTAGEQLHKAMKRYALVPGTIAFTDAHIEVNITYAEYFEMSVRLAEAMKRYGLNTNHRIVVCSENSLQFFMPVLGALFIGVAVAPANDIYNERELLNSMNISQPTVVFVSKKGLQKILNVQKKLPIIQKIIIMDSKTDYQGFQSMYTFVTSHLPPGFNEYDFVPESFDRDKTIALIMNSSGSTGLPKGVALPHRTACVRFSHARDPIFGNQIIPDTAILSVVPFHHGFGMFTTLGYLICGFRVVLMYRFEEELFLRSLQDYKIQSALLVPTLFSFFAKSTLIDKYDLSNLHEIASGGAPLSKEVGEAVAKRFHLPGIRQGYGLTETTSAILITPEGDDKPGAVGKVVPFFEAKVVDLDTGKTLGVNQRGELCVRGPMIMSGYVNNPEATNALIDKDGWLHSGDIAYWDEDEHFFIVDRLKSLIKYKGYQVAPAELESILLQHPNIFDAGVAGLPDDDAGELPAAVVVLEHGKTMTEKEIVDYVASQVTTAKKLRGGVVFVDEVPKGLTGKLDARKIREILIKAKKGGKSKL
#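 Biochemical qHTS of compounds, final roughly 60 µM downward over six points, against 10 nM purified firefly luciferase using Km concentrations of substrates (10 uM D-luciferin, 10 uM ATP) in Tris acetate pH 7.5 buffer; luminescence output.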
# NPC1 promoter act – NPC1 promoter activation | 2.4% of 320,000 active | Potency, µM (top dose mostly 9.22 µM), without a hit: top-dose activation, actives largely listed as activators | Huh7 NPC1 promoter luciferase reporter, 24 h | AID 485313; note: % of control where 0% means no effect; nearly all actives have a fitted effect of over 60% in size
#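 Readout is luciferase luminescence, reflecting NPC1 promoter activation in stably transfected Huh7 cells after 24 h compound exposure at 37 °C in reduced-serum medium with 10% FBS.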
# Rab9 promoter act – activators of Rab9 promoter; Huh7 Rab9 promoter-luciferase reporter, luminescence, 24 h; Potency, µM (highest dose often 9.22 µM), for the others: at the highest dose activation, negative = inhibition, most hits filed as activators; 2.8% of 320,000 active; note: % of control where 0% means no effect; nearly all actives have a fitted effect of over 60% in size
#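 Using Huh7 cells stably transfected with Rab9 promoter–luciferase, compounds were incubated 24 h at 37 °C, 5% CO2; luciferase luminescence was read 10 min after reagent addition.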
# Active calls of the source: *; ? = inconclusive; · = no result given; [ ] = dose if it differs, or a comment. Compounds with a hit are over-represented: about 7.4% of the library has one in this group of screens. Calls come from the whole dose curve; as a rule, active = well fitted curve in the direction sought with a large enough effect; inconclusive = small, poorly fitted or top-dose-only effect, or another doubt; inactive = no such curve, though single readings can be large; an effect the other way counts as inactive or inconclusive. Potency is the fitted concentration of half-maximal effect.
SMILES,ELG1 genotox,SMN2 splice up,FLuc counter,NPC1 promoter act,Rab9 promoter act
COC(=O)CSc1ccc(-c2nc3ccc(C)cc3[nH]2)cn1,?,2%,2.7µM*,0%,-2%
COC(=O)c1ccc(/C=C2/SC(=S)N(CCCC(=O)Nc3ccccn3)C2=O)cc1,1%,-9%,?,-11%,-10%
COc1cccc(NS(=O)(=O)c2ccc(OC)c(OC)c2)c1,-1%,-24%,6%,3%,-1%
CCCCc1ccc(NC(=O)OC)cc1,8%,-13%,17µM*,13%,15%
Cc1ccc(C2C(C=Nc3c(C)n(C)n(-c4ccccc4)c3=O)=C(c3ccccc3)Oc3ccccc32)cc1 (stereo not drawn),-7%,0%,0%,-2%,-1%
CC1=CC(=C(C#N)c2nc3ccccc3s2)C=C(C)N1CC1CCCO1 (stereo not drawn),-2%,2%,?,7%,19%
c1ccc2nc(-c3ccc4c(c3)OCO4)ccc2c1,2.6µM*,13µM*,0.95µM*,0.56µM*,0.32µM*
CCCc1[nH]n(-c2nc3ccccc3s2)c(=O)c1C=NCC1CCCO1 (stereo not drawn),2%,-7%,-18%,6%,14%
O=C(Cn1sc2ccccc2c1=O)NC12CC3CC(CC(C3)C1)C2,1%,-16%,7.6µM*,13%,14%
C/C(=N/OC(=O)CC(C)C)c1cc(-c2ccc(Cl)cc2)no1,?,18µM*,?,?,2.8µM*
Cc1oc(-c2nc3ccccc3n2C)cc1C(=O)c1ccccc1,1.8µM*,1.6µM*,0.38µM*,0.5µM*,0.32µM*
CCOC(=O)c1c(C)c(C(=O)Nc2ccc3c(c2)OCCO3)c(C)n1C,8%,?,?,10%,19%
COc1ccc(-c2nn(-c3ccccc3)cc2/C=C/C(=O)OCC(=O)Nc2ccccc2C#N)cc1,?,-1%,-3%,-6%,-24%
COc1ccc(NC(=O)CSc2nnc(NC(=O)Nc3ccc(OC)cc3)s2)cc1,·,·,0.38µM*,·,·
COc1ccccc1C(=O)C1CCCN(Cc2cccc(OCCO)c2)C1 (stereo not drawn),-3%,·,1%,0%,-6%
Cc1cccc(OCc2ccc(C(=O)Nc3cc(C)on3)o2)c1,1%,·,-2%,9%,5%
Cc1ccc(OCc2cc(=O)n3c4c(sc3n2)CCCC4)cc1C,·,2%,?,·,·
COc1ccc(-c2cc3c(=O)n(CC(=O)NCCCN4CCC(N5CCCCC5)CC4)ncn3n2)cc1,9%,·,11µM*,?,22%
Cc1cc(/C=C2/C(=O)N(C)C(=S)N2C)c(C)n1C1CC1,18µM*,13µM*,3µM*,2.8µM*,2µM*
Cc1c(Cc2ccccc2)c(=O)oc2c(C)c(OCC(=O)N3CCC(C(=O)O)CC3)ccc12,2%,·,17µM*,0%,5%
COc1ccc(N2CCN(C(=O)NCc3cccc(OC)c3)CC2)cc1,-4%,·,-2%,-3%,6%
O=C(O)c1ccc(CN2C(=O)c3ccc(C(=O)O)cc3C2=O)cc1,1%,·,1%,1%,-2%
COc1cc(/C=N/NC(=O)c2ccc(N(C)S(=O)(=O)c3ccccc3)cc2)cc(OC)c1OC,-7%,-9%,-2%,0%,-12%
COc1cccc(NC(=S)N2CCC(NC(=O)C3CCCCC3)CC2)c1,-7%,·,7%,-2%,6%
COc1ccccc1C(=O)Nc1cccc(OCc2cc(=O)n3ccccc3n2)c1,·,·,7.6µM*,·,·
SMILES,ELG1 genotox,SMN2 splice up,FLuc counter,NPC1 promoter act,Rab9 promoter act
CN(C)C(CNC(=O)c1ccc2c(=O)n(-c3ccccc3F)c(=S)[nH]c2c1)Cc1ccccc1 (stereo not drawn),-5%,-14%,-1%,-2%,0%
CC(=O)c1ccc(-c2nc3ccccc3n2C)o1,21µM*,11µM*,21µM*,?,?
O=C(CSc1nccn1Cc1ccco1)Nc1ccccc1F,?,·,?,?,17%
Cc1c(C(=O)Nc2nnc(C3CC3)s2)oc2ccccc12,?,·,4.8µM*,3.5µM*,2.2µM*
Cc1ccc(N/N=C(\C#N)C(=N)N2CCCCC2)cc1,?,·,5.4µM*,0.45µM*,0.5µM*
O=c1c2cccnc2[nH]c(=S)n1CCCN1CCN(c2ccc(F)cc2)CC1,10%,7.9µM*,-1%,1%,0%
O=C(CSc1nc2ccc(NC(=O)C3CCCCC3)cc2s1)NCC1CCCO1 (stereo not drawn),-2%,-9%,17µM*,13%,18%
COc1ccc(Cl)c2c1[nH]c1nc(SCc3cccnc3)nnc12,14%,1%,1%,2%,-3%
COc1cc(OC)cc(C(=O)Nc2ccc(NC(=O)c3ccco3)c(C)c2)c1,?,·,12µM*,20%,15%
